Source: the supplement of paper PMC8253809
Several values for one entry are separate records, joined by “and”; a condition that tells them apart may be missing. Equal values may be shown once.

Assays:
Test in all cases: growth inhibition (% activity, log2 RLU normalised to DMSO / staurosporine); higher = more growth inhibition
Settings in all cases: 33 µM
DIPGX29 = tested on: DIPGX29 (H3.3 K27M diffuse intrinsic pontine glioma line)
Outline: (§1)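 Approved drugs were tested in triplicate at a single final concentration of about 33 μM for 7 days at 37 °C, 5% CO2, on pHGG cell lines and H9-derived neural stem cells. Readout was CellTiter-Glo luminescence, log2-transformed and scaled per plate to % activity between solvent and positive control wells. The median over replicates gives the growth-inhibition value.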

DIPGX37 = tested on: DIPGX37 (H3.3 K27M diffuse intrinsic pontine glioma line)
Outline: as §1

DIPGX7 = tested on: DIPGX7 (H3.3 K27M diffuse intrinsic pontine glioma line)
Outline: as §1

DIPGX9 = tested on: DIPGX9 (diffuse intrinsic pontine glioma line)
Outline: as §1

HGGX39 = tested on: HGGX39 (paediatric high-grade glioma line)
Outline: as §1

HGGX6 = tested on: HGGX6 (H3.3 G34R paediatric high-grade glioma line)
Outline: as §1

HNSC = tested on: HNSC
Outline: as §1

SUDIPGIV = tested on: SUDIPGIV (diffuse intrinsic pontine glioma line)
Outline: as §1

SUDIPGVI = tested on: SUDIPGVI (diffuse intrinsic pontine glioma line)
Outline: as §1

SUDIPGXIII = tested on: SUDIPGXIII (diffuse intrinsic pontine glioma line)
Outline: as §1

Structure (SMILES) | growth inhibition (DIPGX29) | growth inhibition (DIPGX37) | growth inhibition (DIPGX7) | growth inhibition (DIPGX9) | growth inhibition (HGGX39) | growth inhibition (HGGX6) | growth inhibition (HNSC) | growth inhibition (SUDIPGIV) | growth inhibition (SUDIPGVI) | growth inhibition (SUDIPGXIII)
C=C1c2c(Cl)ccc(O)c2C(=O)C2=C(O)[C@]3(O)C(=O)C(C(N)=O)=C(O)[C@@H](N(C)C)[C@@H]3[C@@H](O)[C@H]12.O=C(O)c1cc(S(=O)(=O)O)ccc1O | 3.13% | 1.57% | 2.88% | 2.29% | 8.03% | 6.26% | 8.17% | 7.96% | 4.89% | 3.19%
Cc1cnc(NC(=O)C2=C(O)c3ccccc3S(=O)(=O)N2C)s1 | -1.57% | 2.24% | -0.44% | -0.195% | -0.277% | -2.36% | 0.475% | -3.44% | 1.38% | -0.269%
CS(=O)(=O)Nc1ccc([N+](=O)[O-])cc1Oc1ccccc1 | 0.913% | 1.17% | 0.12% | 0.568% | 2.03% | -1.72% | 27.3% | -3.67% | -1.3% | -2.23%
COc1ccc(C(=O)CC(=O)c2ccc(C(C)(C)C)cc2)cc1 | -1.88% | -1.81% | -1.16% | -0.752% | -2.78% | -0.501% | -0.539% | -0.769% | -2.64% | -0.991%
CC(N)C12CC3CC(CC(C3)C1)C2 (stereo not given) | -0.149% | 2.59% | 0.357% | 0.266% | 1.62% | 0.391% | 1.01% | 0.585% | -0.365% | -0.4%
NC(=O)c1ncn([C@@H]2O[C@H](CO)[C@@H](O)[C@H]2O)n1 | -0.559% | 0.551% | 0.987% | 0.303% | 1.53% | 0.756% | -0.0938% | -0.992% | 2.19% | 0.78%
COc1cc(C)c(/C=C/C(C)=C/C=C/C(C)=C/C(=O)O)c(C)c1C | 5.2% | -2.81% | 6.14% | 8.33% | 7.33% | 6.28% | 7.89% | 6.68% | 4.93% | 1.6%
O=P(O)(O)C(O)(Cc1cccnc1)P(=O)(O)O | 0.184% and -0.127% | -0.218% and -0.408% | 2.03% and 0.167% | 0.335% and 1.09% | 3.43% and 1.8% | 2.06% and -1.19% | 2.32% and -0.808% | -0.292% and 0.354% | -0.685% and 2.28% | -0.822% and -0.975%
CC(=O)Oc1cc2c(s1)CCN(C(C(=O)C1CC1)c1ccccc1F)C2 (stereo not given) | 0.962% | -2.57% | 1.32% | -0.813% | 0.291% | -2.02% | 0.528% | -0.967% | -3.04% | -1.75%
O=C(O)CCNC(=O)c1ccccc1 | 0.362% | 2.48% | 0.618% | 0.575% | 0.895% | 0.906% | -1.4% | 0.839% | 1.57% | 1.01%
Cc1c(C(=O)NN2CCCCC2)nn(-c2ccc(Cl)cc2Cl)c1-c1ccc(Cl)cc1 | -2.71% | -0.227% | 1.25% | -0.743% | -1.14% | -2.08% | 11.7% | -1.46% | -7.47% | 3.18%
Cc1cn([C@H]2C[C@H](N=[N+]=[N-])[C@@H](CO)O2)c(=O)[nH]c1=O | 3.15% | 3.86% | 4.01% | 3.46% | 5.5% | 1.53% | 10.3% | 3.31% | 3.71% | -0.807%
COC(=O)C1=C(C)NC(C)=C(C(=O)OCCN2CCN(C(c3ccccc3)c3ccccc3)CC2)C1c1cccc([N+](=O)[O-])c1 (stereo not given) | 5.69% | 6.99% | 4.72% | 4.03% | 8.12% | 5.46% | 73% | 3.75% | 6.07% | 22%
C[C@H](Cc1cc2c(c(C(N)=O)c1)N(CCCO)CC2)NCCOc1ccccc1OCC(F)(F)F | 1.54% | 2.46% | 0.991% | -0.478% | 0.741% | -0.678% | 3.54% | 1.64% | 1.49% | -1.83%
Cc1cc(NC(=O)C2=C(O)c3ccccc3S(=O)(=O)N2C)no1 | -3.22% | -1.66% | -1.69% | -3.17% | -4.59% | -4.04% | 7.58% | -5.37% | -10.5% | -0.431%
CO[C@H]1C(=O)[C@]2(C)[C@@H](OC)C[C@H]3OC[C@@]3(OC(C)=O)[C@H]2[C@H](OC(=O)c2ccccc2)[C@]2(O)C[C@H](OC(=O)[C@H](O)[C@@H](NC(=O)OC(C)(C)C)c3ccccc3)C(C)=C1C2(C)C | 6.45% | 5.31% | 8.93% | 18.4% | 26.1% | 12.9% | 70.7% | 22.5% | 3.28% | 2.32%
COc1cc2nc(N3CCN(C(=O)C4CCCO4)CC3)nc(N)c2cc1OC (stereo not given) | 1.51% | -0.298% | 0.774% | 0.282% | 2.19% | -0.97% | 28% | 2.95% | -1.11% | -3.7%
CC1=CC(=O)c2ccccc2C1=O | 2.41% | 0.293% | 3.47% | 2.26% | 1.01% | 2.5% | 42.7% | 1.4% | 4.19% | -2.13%
O=C1c2c(O)ccc(O)c2C(=O)c2c(NCCNCCO)ccc(NCCNCCO)c21 | 62.2% | 58.9% | 59.1% | 55.9% | 61.6% | 59% | 62.7% | 59.9% | 35.8% | 39.8%
CCOC(CN1CCN(CC(C)C(=O)c2ccccc2)CC1)c1ccccc1 (stereo not given) | -0.933% | -1.59% | -1.24% | -0.121% | 2.63% | 1.64% | -3.21% | -1.87% | -0.901% | 13.1%
CCCCNC(=O)NS(=O)(=O)c1ccc(C)cc1 | -0.968% | 2.64% | -0.647% | 1.33% | 2.32% | -1.26% | 8.77% | 1.65% | 2.09% | -0.858%
